Records with an inconclusive call do not appear. Active and inactive are the calls of the source. Rule for the calls: active = hit-call score of the fitted dose curve at least 0.9, where 1 is the maximum; inconclusive = response in the unintended direction; inactive = score below 0.9.

rat Somatostatin Receptor (SST), Sstr1 (gene 25033), sequence (P28646 whole entry, looked up): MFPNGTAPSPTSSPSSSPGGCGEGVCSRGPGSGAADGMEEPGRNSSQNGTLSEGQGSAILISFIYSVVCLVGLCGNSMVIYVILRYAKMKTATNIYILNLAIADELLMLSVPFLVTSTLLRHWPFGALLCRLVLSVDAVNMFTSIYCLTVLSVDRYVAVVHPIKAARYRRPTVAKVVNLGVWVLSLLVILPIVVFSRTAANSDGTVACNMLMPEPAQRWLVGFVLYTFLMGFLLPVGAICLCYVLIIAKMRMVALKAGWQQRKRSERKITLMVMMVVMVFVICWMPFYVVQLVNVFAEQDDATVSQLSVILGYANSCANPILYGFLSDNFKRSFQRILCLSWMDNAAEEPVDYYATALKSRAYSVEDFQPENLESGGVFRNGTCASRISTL
rat Neonicotinoid receptor (NNR), Chrna7 (gene 25302), sequence (Q05941 whole entry, looked up): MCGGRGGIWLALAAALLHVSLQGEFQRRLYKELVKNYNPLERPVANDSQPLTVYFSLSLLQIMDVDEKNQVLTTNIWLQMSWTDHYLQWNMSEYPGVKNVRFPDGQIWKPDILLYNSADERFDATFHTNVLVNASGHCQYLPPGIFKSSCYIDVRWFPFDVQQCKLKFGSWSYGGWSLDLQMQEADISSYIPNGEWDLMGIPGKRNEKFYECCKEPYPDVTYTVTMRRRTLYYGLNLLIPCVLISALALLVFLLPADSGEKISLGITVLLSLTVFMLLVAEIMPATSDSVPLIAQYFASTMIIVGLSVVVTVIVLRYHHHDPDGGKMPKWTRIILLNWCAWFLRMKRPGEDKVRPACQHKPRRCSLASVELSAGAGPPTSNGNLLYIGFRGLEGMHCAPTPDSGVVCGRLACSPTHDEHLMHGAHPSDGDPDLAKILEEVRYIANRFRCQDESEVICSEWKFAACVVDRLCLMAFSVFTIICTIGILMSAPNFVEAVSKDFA
rat Opioid Receptor, Non-selective Binding, Oprm1 (gene 25601), sequence (P33535 whole entry, looked up): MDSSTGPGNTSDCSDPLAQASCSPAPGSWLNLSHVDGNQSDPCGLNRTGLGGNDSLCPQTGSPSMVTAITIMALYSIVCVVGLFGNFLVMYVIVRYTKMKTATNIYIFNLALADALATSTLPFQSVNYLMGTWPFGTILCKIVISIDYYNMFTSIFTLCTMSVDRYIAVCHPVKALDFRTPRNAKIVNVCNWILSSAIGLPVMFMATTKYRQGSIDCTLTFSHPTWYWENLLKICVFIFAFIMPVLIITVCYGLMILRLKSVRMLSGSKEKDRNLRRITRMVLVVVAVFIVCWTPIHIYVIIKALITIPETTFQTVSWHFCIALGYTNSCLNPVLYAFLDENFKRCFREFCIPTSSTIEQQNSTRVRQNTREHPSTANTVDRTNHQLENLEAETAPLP
rat Vasopressin 1 Receptor (V1), Avpr1a (gene 25107), sequence (P30560 whole entry, looked up): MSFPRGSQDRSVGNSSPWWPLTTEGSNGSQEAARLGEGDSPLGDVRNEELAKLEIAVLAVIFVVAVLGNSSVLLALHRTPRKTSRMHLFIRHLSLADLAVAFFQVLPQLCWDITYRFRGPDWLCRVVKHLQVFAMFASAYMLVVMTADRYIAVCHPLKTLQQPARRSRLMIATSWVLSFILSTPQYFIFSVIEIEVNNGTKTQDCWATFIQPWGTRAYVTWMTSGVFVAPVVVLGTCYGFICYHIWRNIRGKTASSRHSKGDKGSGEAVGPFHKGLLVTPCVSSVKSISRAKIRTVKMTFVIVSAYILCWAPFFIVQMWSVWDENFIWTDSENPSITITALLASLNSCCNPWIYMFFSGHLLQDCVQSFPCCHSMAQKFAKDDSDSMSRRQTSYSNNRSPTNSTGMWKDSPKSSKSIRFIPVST

One assay deals with rat Somatostatin Receptor (SST), Sstr1 (gene 25033) (UniProt P28646). Briefly: NVS_GPCR_rSST: NovaScreen (NVS) G Protein-Coupled Receptor Assay for rat Somatostatin Receptor (SST) (AID 2283314). The procedure:
NVS_GPCR_rSST is a biochemical, single-readout assay that uses extracted gene-proteins from Rat forebrain membranes in a tissue-based cell-free assay. Measurements were taken 1 hour after chemical dosing in a 96-well plate.NVS_GPCR_rSST is one of one assay component(s) measured or calculated from the NVS_GPCR_rSST assay. It is designed to make measurements of radioligand binding, a form of binding reporter, as detected with scintillation counting signals by Filter-based radiodetection technology.Data from the assay component NVS_GPCR_rSST was analyzed into 1 assay endpoint. This assay endpoint, NVS_GPCR_rSST, was analyzed in the positive analysis fitting direction relative to DMSO as the negative control and baseline of activity. Using a type of binding reporter, loss-of-signal activity can be used to understand changes in the binding as they relate to the gene Sstr1. Furthermore, this assay endpoint can be referred to as a primary readout, because the performed assay has only produced 1 assay endpoint. To generalize the intended target to other relatable targets, this assay endpoint is annotated to the gpcr intended target family, where the subfamily is rhodopsin-like receptor.
Binding assays used specific radioligands (tritiated, iodinated) with non-radioactive competitive displacement ligands in agonist or antagonist protocols (as indicated) and various reference compounds and inhibitors to titrate specific binding to receptors and transporters. Most enzyme assays (CYPs, kinases, phosphatases, proteases, HDACs) used recombinant protein and specific substrates (fluorescence mostly, some colorimetric and radioactive) and inhibitors, followed by a biochemical separation of substrate and product. All assays for the biochemical HTS were initially run in duplicate at a single concentration (10 uM for CYP450 assays and 25 uM for all others). Assay-chemical combinations meeting a pre-defined threshold (e.g., 30% inhibition and other criteria defined below) were then run in singleton concentration-response format with maximum concentration of 20 uM for CYPs and 50 uM for all others. Each assay was run with positive and negative controls, and concurrent controls on every plate. The follow-up (secondary) screen tested active chemical-pairs in concentration series, as well as a few additional assays not tested in the primary screen, some selected negative inactives, and several cases re-run in the concentration series for confirmatory purposes.
By AC50 is commonly meant the concentration at which the activity in the assay is half-maximal. For the molecule `COc1ccc(OC(F)(F)F)cc1CN[C@H]1CCCN[C@H]1c1ccccc1`, the AC50 is 8.11 µM (active).

For the molecule `Cc1cc(SC2=C(O)C[C@@](CCc3ccc(N)cc3)(C(C)C)OC2=O)c(C(C)(C)C)cc1CO`, the AC50 was 17.2 µM (active).

As for `CCCCCCC(C=O)=Cc1ccccc1`, the outcome was inactive.

In the case of `O=C(N[C@@H](c1ccccc1)[C@@H]1CCCCN1)c1cccc(C(F)(F)F)c1Cl`, the concentration at half-maximal activity (AC50) is 6.67 µM (active).

A further assay addresses rat Neonicotinoid receptor (NNR), Chrna7 (gene 25302) (UniProt Q05941). Nature of the assay: NVS_LGIC_rNNR_BungSens: NovaScreen (NVS) Ligand-Gated Ion Channel Assay for rat Neonicotinoid receptor (NNR) (AID 2283315). The method, boiled down:
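Rat cortical membrane preparation incubated 2.5 h with tritiated or iodinated radioligand and test chemical. Bound radioactivity was filtered and counted by scintillation, and displacement was analysed against DMSO.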
As for `CCCCc1nc2cccnc2n1Cc1ccc(-c2ccccc2-c2nnn[nH]2)cc1`, the molecule was called inactive.

Take `CCc1nc(N)nc(N)c1-c1ccc(Cl)cc1`: the AC50 is 10.4 µM (active).

For `Cc1cc(SC2=C(O)C[C@@](CCc3ccc(N)cc3)(C(C)C)OC2=O)c(C(C)(C)C)cc1CO`, the result was inactive.

Turning to `CCCC[C@H]1CN(CC2CCOCC2)C(=O)OC12CCN(C1(C)CCN(C(=O)c3c(C)ncnc3C)CC1)CC2`, the AC50 was 4.46 µM (active).

For the molecule `O=C(O)c1cccnc1`, the molecule was called inactive.

With `CCN(CC)CCOc1ccc(C(=C(Cl)c2ccccc2)c2ccccc2)cc1`, the AC50 was 21 µM (active).

Another assay concerns the target rat Vasopressin 1 Receptor (V1), Avpr1a (gene 25107) (UniProt P30560). Briefly: NVS_GPCR_rV1: NovaScreen (NVS) G Protein-Coupled Receptor Assay for rat Vasopressin 1 Receptor (V1) (AID 2283316). The method, boiled down:
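Concentration-response up to 50 uM for chemicals passing a threshold such as 30% inhibition in an initial duplicate 25 uM screen. Displacement of radioligand from rat liver membranes measured after 1.5 h by filtration and scintillation.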
For `CCc1cc(C2=C(C(=O)O)N(c3ccccc3C(F)(F)F)S(=O)(=O)c3ccccc32)cc2c1OCO2`, the AC50 was 25 µM (active).

Turning to `CC(=O)O`, the call was inactive.

Turning to `CC(C)c1cccc(C(C)C)c1NC(=O)NS(=O)(=O)c1cc(C(C)(C)O)co1`, the molecule was called inactive.

For the molecule `COc1ccc(OC(F)(F)F)cc1CN[C@H]1CCCN[C@H]1c1ccccc1`, the molecule was called inactive.

As for `CCC(C)N(C)C(=O)c1cc2ccccc2c(-c2ccccc2Cl)n1` (stereo not given), the AC50 is 7.4 µM (active).

For the molecule `CO[C@@H]1COCC[C@@H]1N[C@@H]1CC[C@@](C(=O)N2CCc3ncc(C(F)(F)F)cc3C2)(C(C)C)C1`, the result was inactive.

The next assay addresses rat Opioid Receptor, Non-selective Binding, Oprm1 (gene 25601) (UniProt P33535). Nature of the assay: NVS_GPCR_rOpiate_NonSelective: NovaScreen (NVS) G Protein-Coupled Receptor Assay for rat Opioid Receptor, Non-selective Binding (AID 2283318). The method, boiled down: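 Filter-based radioligand displacement using rat forebrain membrane preparations, measured 1.5 h post-dosing. Single-concentration duplicate screen at 25 uM, follow-up in concentration series; activity taken as signal loss relative to DMSO.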
Take `COC(=O)[C@H]1[C@H]2C[C@@H]3c4[nH]c5cc(OC)ccc5c4CCN3C[C@H]2C[C@@H](OC(=O)c2cc(OC)c(OC)c(OC)c2)[C@@H]1OC`: the AC50 was 8.39 µM (active).

With `COc1ccc(OC(F)(F)F)cc1CN[C@H]1CCCN[C@H]1c1ccccc1`, the AC50 was 25 µM (active).

Regarding `CN(C)C(=O)NC1(c2ccccc2)CCN(CCC[C@]2(c3ccc(Cl)c(Cl)c3)CCCN(C(=O)c3ccccc3)C2)CC1`, the AC50 was 2.23 µM (active).

For the molecule `CCc1nc(N)nc(N)c1-c1ccc(Cl)cc1`, the outcome was inactive.

`O=C1OC(c2ccc(O)cc2)(c2ccc(O)cc2)c2ccccc21`: the AC50 was 0.872 µM (active).

Regarding `CO[C@@H]1COCC[C@@H]1N[C@@H]1CC[C@@](C(=O)N2CCc3ncc(C(F)(F)F)cc3C2)(C(C)C)C1`, the AC50 was 25 µM (active).

On to `Cc1cc(SC2=C(O)C[C@@](CCc3ccc(N)cc3)(C(C)C)OC2=O)c(C(C)(C)C)cc1CO`, for which the outcome was inactive.

Consider `CSc1ccc(Oc2ccc(S(N)(=O)=O)cc2CN(C)C)cc1C`, for which the concentration at half-maximal activity (AC50) is 1.36 µM (active).

`NC(=Nc1ccccc1)Nc1ccccc1`: the call was inactive.

As for `CN(C)C(=O)NC1(c2ccccc2)CCN(CC[C@@]2(c3ccc(F)c(F)c3)CN(C(=O)c3ccccc3)CCO2)CC1`, the concentration at half-maximal activity (AC50) was 2.1 µM (active).

With `CC(=O)O[C@]1(C(C)=O)CC[C@H]2[C@@H]3C=C(Cl)C4=CC(=O)[C@@H]5C[C@@H]5[C@]4(C)[C@H]3CC[C@@]21C`, the AC50 was 0.353 µM (active).

On to `O=C(N[C@@H](c1ccccc1)[C@@H]1CCCCN1)c1cccc(C(F)(F)F)c1Cl`, for which the concentration at half-maximal activity (AC50) was 12.8 µM (active).

The subject of the next assay is NCBI gene 24521. Nature of the assay: NVS_IC_rKATPCh: NovaScreen (NVS) Ion Channel Assay for rat Potassium Channel, ATP-Sensitive (KATPCh) (AID 2283319). The method, boiled down:
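Primary duplicate screen at 25 uM, then singleton concentration series to 50 uM maximum, in a rat cortex membrane radioligand displacement assay. Binding measured by filtration and scintillation 2 h post-dose; DMSO baseline.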
Regarding `CCOCCOCCO`, the molecule was classed as inactive.

Turning to `COc1ccc(OC(F)(F)F)cc1CN[C@H]1CCCN[C@H]1c1ccccc1`, the molecule was called inactive.

With `Cc1cc(Cc2ccc(N)c(C)c2)ccc1N`, the molecule was called inactive.

Tested on in another assay: not listed separately
Briefly: NVS_IC_rCaDHPRCh_L: NovaScreen (NVS) Ion Channel Assay for rat Calcium Channel, Type L, Dihydropyridine Site (CaDHPRCh_L) (AID 2283320). The method, boiled down: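 Rat cortex membrane preparation; dihydropyridine-site radioligand displacement read 1 h post-dose by filtration and scintillation. Primary single-point screen 25 uM in duplicate, then concentration series to 50 uM maximum; DMSO as negative control.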
As to `COC(=O)[C@H]1[C@H]2C[C@@H]3c4[nH]c5cc(OC)ccc5c4CCN3C[C@H]2C[C@@H](OC(=O)c2cc(OC)c(OC)c(OC)c2)[C@@H]1OC`, the AC50 is 11.6 µM (active).

With `CN(C)C(=O)NC1(c2ccccc2)CCN(CCC[C@]2(c3ccc(Cl)c(Cl)c3)CCCN(C(=O)c3ccccc3)C2)CC1`, the AC50 is 0.988 µM (active).

Turning to `CSc1ccc(Oc2ccc(S(N)(=O)=O)cc2CN(C)C)cc1C`, the AC50 was 8.08 µM (active).

Take `CN(C)C(=O)NC1(c2ccccc2)CCN(CC[C@@]2(c3ccc(F)c(F)c3)CN(C(=O)c3ccccc3)CCO2)CC1`: the AC50 is 3.38 µM (active).
